Inconclusive results are not listed. Activity calls are given as the source filed them. Unless noted, calls follow the shape of the dose curve; as a rule, active = well fitted curve in the direction sought with a large enough effect in the repeat runs; inconclusive = weak or mixed curves; inactive = no such curve, though single readings can be large; an effect the other way counts as inactive or inconclusive.
Experiments:
[1] = qHTS RealTime-Glo MT Cell Viability Assay in HepG2 cells - 0 hour (AID 1224889); also: nearly all actives have a fitted effect of over 50% in size
Summary of the method: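 Luminescence read-out: viable HepG2 cells reduce a prosubstrate to a NanoLuc substrate, giving a signal proportional to live cell number. Reads taken at 0, 8, 16, 24, 32 and 40 h of compound exposure at 37 C.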

[2] = A CellTox Green Cytotoxicity Assay to monitor cytotoxicity in HepG2 cells - 8 hour (AID 1224890); also: nearly all actives have a fitted effect of over 45% in size; also: potency is read from the fitted curve at half-maximal effect
Summary of the method: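 Using 1536-well format, dye-containing HepG2 suspension was seeded, allowed 5 h at 37 C/5% CO2, dosed by pintool with compounds, positive and negative controls, and imaged for fluorescence across 40 h.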

[3] = qHTS assay to identify small molecule antagonists of the estrogen receptor alpha (ER-alpha) signaling pathway using the BG1 cell line in the presence of 0.1 nM 17-beta-estradiol - cell viability counter screen (AID 1259241); also: nearly all actives have a fitted effect of over 40% in size
Summary of the method: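 CellTiter-Fluor read (30 min, 37C) on ER-alpha/ERE-luc VM7Luc4E2 cells; 22 hr compound treatment; agonist 0.1 nM E2 final; same-well multiplex.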

[4] = qHTS assay to identify small molecule antagonists of the androgen receptor (AR) signaling pathway using the MDA cell line in the presence of 0.5 nM R1881 - cell viability counter screen (AID 1259242); also: nearly all actives have a fitted effect of over 45% in size
Summary of the method: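 Viability of MDA-kb2 cells was multiplexed with the luciferase AR readout; after 16 hr with compounds and R1881 at 0.5 nM final, CellTiter-Fluor fluorescence was recorded.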

[5] = target: Androgen receptor (Homo sapiens) (UniProt P10275); assay: qHTS assay to identify small molecule antagonists of the androgen receptor (AR) signaling pathway using the MDA cell line in the presence of 0.5 nM R1881 (AID 1259243); also: nearly all actives have a fitted effect of over 50% in size; also: potency is read from the fitted curve at half-maximal effect
Summary of the method: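 Reporter cells cultured without CO2 receive test chemicals, then 0.5 nM R1881 final; after 16 hr at 37C, ONE-Glo is added and light output recorded.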

[6] = qHTS assay to identify small molecule HDAC inhibitors (AID 1259364); also: potency is read from the fitted curve at half-maximal effect;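 also: wild-type HCT-116 cells with endogenous class I/II HDAC activity; nearly all actives have a fitted effect of over 45% in size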; as to activity change, negative = inhibition: top concentration of the series differs between compounds
Summary of the method: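 Read-out: luminescence of HDAC-Glo I/II reagent, 30 min RT, reflecting class I/II deacetylase activity in whole HCT-116 cells pre-exposed 2 h to DMSO-dissolved compounds.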

[7] = qHTS assay to identify small molecule HDAC inhibitors - cell viability counter screen (AID 1259365); also: series mostly up to about 92 µM; nearly all actives have a fitted effect of over 50% in size
Summary of the method: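 To flag cytotoxic hits, 1,500 wild-type HCT-116 cells per well, plated the day before, receive test compounds for 2hr at 37 C before CellTiter-Glo reagent and a luminescence read.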

[8] = target: Estrogen receptor (Homo sapiens) (UniProt P03372); assay: qHTS assay to identify small molecule antagonists of the estrogen receptor alpha (ER-alpha) signaling pathway using the BG1 cell line in the presence of 0.1 nM 17-beta-estradiol (AID 1259244); also: nearly all actives have a fitted effect of over 50% in size
Summary of the method: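 Estradiol at 0.1 nM (final) stimulates the endogenous ER-alpha of VM7Luc4E2 cells carrying an ERE-driven luciferase; compounds are co-incubated 22 h at 37C and luciferase output quantified by luminescence.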

[9] = qHTS assay to identify small molecule phospholipidosis (PLD) inducers (AID 1259344; active = well fitted curve in the direction sought with a large enough effect; an effect the other way counts as inactive or inconclusive)
Summary of the method: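 HepG2 cells, 900/well, treated with compound plus LipidTOX Red for 24 h at 37 C; amiodarone positive and DMSO negative controls. Fixed with paraformaldehyde/Hoechst, then high-content imaging scored LipidTOX pit count and integrated intensity per well and per cell.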
% is scaled to controls: 0 for no effect and ±100 for the full control effect.

Sequence of Androgen receptor (Homo sapiens) (P10275 whole entry, looked up): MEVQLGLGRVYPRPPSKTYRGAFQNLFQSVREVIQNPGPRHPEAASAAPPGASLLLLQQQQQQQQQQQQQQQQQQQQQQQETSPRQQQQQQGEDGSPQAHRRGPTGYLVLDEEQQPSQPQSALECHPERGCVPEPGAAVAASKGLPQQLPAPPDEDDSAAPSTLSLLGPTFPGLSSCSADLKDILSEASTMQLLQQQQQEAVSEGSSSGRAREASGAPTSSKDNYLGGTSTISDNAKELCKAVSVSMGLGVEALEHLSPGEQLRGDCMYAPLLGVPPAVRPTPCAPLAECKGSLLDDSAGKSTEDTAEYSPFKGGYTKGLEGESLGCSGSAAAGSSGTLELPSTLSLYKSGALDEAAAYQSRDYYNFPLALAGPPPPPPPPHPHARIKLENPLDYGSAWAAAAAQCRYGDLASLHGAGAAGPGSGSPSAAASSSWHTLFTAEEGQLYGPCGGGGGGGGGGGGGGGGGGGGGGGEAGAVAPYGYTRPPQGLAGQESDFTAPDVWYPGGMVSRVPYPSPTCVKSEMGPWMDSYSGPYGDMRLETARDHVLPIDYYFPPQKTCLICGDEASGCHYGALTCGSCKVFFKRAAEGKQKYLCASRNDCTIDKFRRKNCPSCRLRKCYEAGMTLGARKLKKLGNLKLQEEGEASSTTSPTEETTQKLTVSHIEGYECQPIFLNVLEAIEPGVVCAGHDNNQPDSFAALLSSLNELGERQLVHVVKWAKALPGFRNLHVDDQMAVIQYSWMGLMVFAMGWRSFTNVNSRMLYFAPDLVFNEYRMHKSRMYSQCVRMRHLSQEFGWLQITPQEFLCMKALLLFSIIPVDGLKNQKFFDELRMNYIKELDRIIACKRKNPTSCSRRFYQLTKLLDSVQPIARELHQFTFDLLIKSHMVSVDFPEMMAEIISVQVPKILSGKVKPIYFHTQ
Sequence of Estrogen receptor (Homo sapiens) (P03372 whole entry, looked up): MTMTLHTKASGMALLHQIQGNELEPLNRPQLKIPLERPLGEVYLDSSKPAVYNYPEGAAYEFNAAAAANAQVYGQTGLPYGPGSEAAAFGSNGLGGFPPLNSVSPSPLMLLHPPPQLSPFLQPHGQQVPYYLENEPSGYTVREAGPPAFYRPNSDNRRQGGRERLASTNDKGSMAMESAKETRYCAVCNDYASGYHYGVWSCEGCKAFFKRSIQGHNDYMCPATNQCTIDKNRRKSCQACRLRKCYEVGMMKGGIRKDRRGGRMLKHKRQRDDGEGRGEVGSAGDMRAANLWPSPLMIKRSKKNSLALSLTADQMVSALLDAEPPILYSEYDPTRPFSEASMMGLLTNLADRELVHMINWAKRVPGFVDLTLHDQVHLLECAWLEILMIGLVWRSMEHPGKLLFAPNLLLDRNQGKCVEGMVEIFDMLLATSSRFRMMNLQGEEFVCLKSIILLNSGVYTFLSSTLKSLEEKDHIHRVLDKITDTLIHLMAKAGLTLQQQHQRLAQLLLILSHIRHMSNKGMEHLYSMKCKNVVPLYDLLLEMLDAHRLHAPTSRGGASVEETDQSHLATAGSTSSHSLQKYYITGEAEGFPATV

CCCc1ncc(C(=O)O)s1
inactive: Potency [1] | Potency [2] | outcome [3] | outcome [4] | Potency [5] | Potency [6] | outcome [7]

C/C=C/C(=O)CCCC
inactive: Potency [1] | Potency [2] | outcome [3] | outcome [4] | outcome [8] | Potency [6] | outcome [7]

O=C(OOC(=O)c1ccccc1)c1ccccc1
inactive: Potency [1] | Potency [2] | outcome [3] | outcome [8] | Potency [9] | outcome [7]

CCCC(=O)OC
inactive: Potency [1] | Potency [2] | outcome [3] | outcome [4] | outcome [8] | Potency [6]

COC(=O)N/N=C/c1c[n+]([O-])c2ccccc2[n+]1[O-]
inactive: Potency [1] | outcome [3] | outcome [4] | outcome [8] | Potency [9] | Potency [6] | outcome [7]
active: Potency [2] 26.8 µM

C=COCCCCO
inactive: Potency [1] | Potency [2] | outcome [3] | outcome [4] | outcome [8] | Potency [6] | outcome [7]

O=Cc1ccc(C(=O)O)cc1
inactive: Potency [1] | Potency [2] | outcome [3] | outcome [4] | outcome [8] | Potency [6] | outcome [7]

CCCCN=C(N)N=C(N)N
inactive: Potency [1] | Potency [2] | outcome [3] | outcome [4] | Potency [9] | Potency [6] | outcome [7]

CCCCS
inactive: Potency [1] | Potency [2] | outcome [3] | outcome [4] | outcome [8] | Potency [6] | outcome [7]

CCCCOCCCC
inactive: Potency [1] | Potency [2] | outcome [3] | outcome [4] | outcome [8] | Potency [6] | outcome [7]

CCc1ncc(C)[nH]1
inactive: Potency [1] | Potency [2] | outcome [3] | outcome [4] | Potency [5] | Potency [6] | outcome [7]

CCOC(=O)CN1CCCC1=O
inactive: Potency [1] | Potency [2] | outcome [3] | outcome [4] | outcome [8] | Potency [6] | outcome [7]

COc1cnc(NS(=O)(=O)c2ccc(N)cc2)nc1
inactive: Potency [1] | Potency [2] | outcome [3] | outcome [4] | outcome [8] | Potency [9] | Potency [6] | outcome [7]

CCCCCCC(=O)c1ccccc1
inactive: Potency [1] | Potency [2] | outcome [3] | outcome [4] | Potency [6] | outcome [7]

CC(C)(C)C(=O)CCc1ccc(Cl)cc1
inactive: Potency [1] | Potency [2] | outcome [3] | outcome [4] | outcome [8] | Potency [6] | outcome [7]

CC[C@@]1(c2ccccc2)NC(=O)N(C)C1=O
inactive: Potency [1] | Potency [2] | outcome [3] | outcome [4] | outcome [8] | Potency [9] | Potency [6] | outcome [7]

CCC(C)c1nccnc1OC (stereo unspecified)
inactive: Potency [1] | Potency [2] | outcome [3] | outcome [4] | outcome [8]

CC[N+](C)(CC)CC
inactive: Potency [1] | Potency [2] | outcome [3] | outcome [4] | Potency [6] | outcome [7]

CC(C)(C)OC=O
inactive: Potency [1] | Potency [2] | outcome [3] | Potency [6] | outcome [7]

CCCCc1ccc(Cl)cc1
inactive: Potency [1] | Potency [2] | outcome [3] | outcome [4] | outcome [8] | Potency [6] | outcome [7]

CCCCN(CCCC)CCCCCCN(CCCC)CCCC
inactive: Potency [1] | Potency [2] | outcome [3] | outcome [8] | Potency [6] | outcome [7]

C=CC(=O)OCCOCCOCC
inactive: Potency [1] | Potency [2] | outcome [3] | outcome [4] | outcome [7]

CCN1CCN(C(=O)N[C@@H](C(=O)N[C@@H]2C(=O)N3C(C(=O)O)=C(CSc4nnnn4C)CS[C@H]23)c2ccc(O)cc2)C(=O)C1=O
inactive: Potency [1] | Potency [2] | outcome [3] | outcome [8] | Potency [9] | Potency [6] | outcome [7]

CCCCCCCCC1CO1 (stereo unspecified)
inactive: Potency [1] | Potency [2] | outcome [3] | outcome [4] | Potency [5] | outcome [7]

Nc1ccc(C(=O)NCC(=O)O)cc1
inactive: Potency [1] | Potency [2] | outcome [3] | outcome [4] | outcome [8] | Potency [9] | Potency [6]

CCCCCC(CC)OC(=O)CCCOc1ccc(Cl)cc1Cl (stereo unspecified)
inactive: Potency [1] | Potency [2] | outcome [3] | outcome [4] | Potency [6] | outcome [7]

COc1ccc(Cl)cc1C
inactive: Potency [1] | Potency [2] | outcome [3] | outcome [4] | outcome [7]

NC[C@H]1O[C@H](O[C@H]2[C@H](O)[C@@H](O[C@H]3O[C@H](CO)[C@@H](O)[C@H](N)[C@H]3O)[C@H](N)C[C@@H]2N)[C@H](N)[C@@H](O)[C@@H]1O
inactive: activity change, negative = cytotoxicity [1] 5.28% [at 15.8 µM] | cytotoxicity increase [2] 0.922% [at 15.8 µM] | activity change, negative = cytotoxicity [3] 2.9% [at 19 µM] | viability change, negative = cytotoxic [4] -0.928% [at 19 µM] | Potency [9] | activity change, negative = inhibition [6] 0.718% [at 19 µM] | activity change, negative = cytotoxicity [7] -0.176% [at 19 µM]

NCC1CCC(C(=O)Oc2ccc(CCC(=O)O)cc2)CC1 (stereo unspecified)
inactive: Potency [1] | Potency [2] | outcome [3] | outcome [4] | Potency [9] | outcome [7]
active: Potency [6] 8.41 µM

Cc1cc(C)c(N)c(Cl)c1
inactive: Potency [1] | Potency [2] | outcome [3] | outcome [4] | outcome [8] | Potency [6] | outcome [7]

Cc1cc(C)c(C)c(C)c1
inactive: Potency [1] | Potency [2] | outcome [3] | outcome [4] | outcome [8] | Potency [6] | outcome [7]

C=C(C)C(=O)OCCCC
inactive: Potency [1] | Potency [2] | outcome [3] | outcome [4] | Potency [5] | Potency [6] | outcome [7]

O=C(O)COc1ccc2ccccc2c1
inactive: Potency [1] | Potency [2] | outcome [3] | outcome [8] | Potency [6]

CNC(=O)c1c(I)c(NC(C)=O)c(I)c(C(=O)O)c1I
inactive: Potency [1] | Potency [2] | outcome [3] | outcome [4] | Potency [6] | outcome [7]

Cc1nnc(C(=O)NC(C)(C)c2nc(C(=O)NCc3ccc(F)cc3)c(O)c(=O)n2C)o1
inactive: Potency [1] | Potency [2] | outcome [3] | outcome [4] | Potency [9] | Potency [6]

O=C(c1ccccc1)c1cccc(O)c1
active: Potency [5] 27.7 µM
inactive: Potency [1] | Potency [2] | outcome [3] | outcome [8] | Potency [6] | outcome [7]
